From PubChem
HPGD block – blocks human HPGD enzyme activity; P15428; Potency, µM, usual class: inhibitors; purified HPGD, NADH fluorescence kinetic, PGE2 substrate; actives 4.3% (n = 150,000)
Target sequence (P15428 whole entry, looked up): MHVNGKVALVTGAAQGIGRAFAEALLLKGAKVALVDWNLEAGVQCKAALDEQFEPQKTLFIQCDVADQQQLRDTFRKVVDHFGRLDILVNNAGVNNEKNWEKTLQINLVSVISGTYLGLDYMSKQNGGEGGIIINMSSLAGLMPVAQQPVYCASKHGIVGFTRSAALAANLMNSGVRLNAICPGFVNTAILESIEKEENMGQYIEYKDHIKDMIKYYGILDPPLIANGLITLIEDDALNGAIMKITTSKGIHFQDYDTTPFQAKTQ
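NADH formation kinetics: reaction with 30 uM PGE2 and 1 mM NAD+ (final), 20 nM enzyme, Tris-HCl pH 8 with Tween 20, after 15 min compound preincubation at room temperature. Fluorescence change, last versus first of five reads.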
IMPase Li cell – cell-permeable IMPase inhibitors with lithium potentiation; CHO-M1 cells, IP1 TR-FRET (IP-One), carbachol + lithium; Potency, µM (top dose mostly 59.4 µM), usual class: inhibitors; actives 0.35% (n = 210,000); active = well fitted inhibition curve with a large enough effect; inconclusive = small, poorly fitted or top-dose-only effect; inactive = no such curve, though single readings can be large or run the other way;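 also: IP1 builds up when IMPase is blocked and the TR-FRET signal falls; nearly all actives have a fitted effect of over 50% in size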
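Test compounds were applied to CHO-M1 cells previously cultured for 16–30 h at 2000 per well. A small lithium amount accompanied them; after 30 min at 37C, IP1 was quantified by TR-FRET.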
ALDH1A1 inh – ALDH1A1 (human) enzyme inhibition; P00352; Purified ALDH1A1, NADH fluorescence, propionaldehyde substrate; Potency, µM (series often up to 75.3 µM), usual class: inhibitors; actives 7.3% (n = 220,000); AID 1030
PNC assembly inh – blocks assembly of the perinucleolar compartment | PC3M PTB-GFP, PNC prevalence imaging, 16 h; stronger effect = lower value | activity change (PNC), negative = inhibition, % at 10 µM | actives 3.1% (n = 140,000);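 active = readout at or below -70, meaning at least 70% loss of cells showing the perinucleolar compartment, a nuclear body marking cancer cells; inconclusive = readout between -30 and a set limit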
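Compounds are pinned in duplicate onto adhered PC3M cells stably expressing GFP-tagged PTB and incubated 16 h at 37 C. Cells are then fixed, nuclei stained with Hoechst, and PNC-positive cells counted.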
IMPase inh – membrane-permeable compound that blocks inositol monophosphatase; CHO-M1 cells, IP1 accumulation, HTRF TR-FRET ratio; 120,000 tested, under 10 active; inhibition (IP1 accumulation), % at 46.1 µM; P97697; AID 901; active = well fitted curve in the direction sought with a large enough effect in the signal ratio, not every such curve was filed as active; inconclusive = small, poorly fitted or top-dose-only effect, or a change in a side signal; inactive = no such curve, though single readings can be large or run the other way; the % refers to the signal ratio;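 also: cells stimulated with carbachol in lithium chloride buffer; higher means more IMPase inhibition seen as more IP1 and lower FRET ratio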
Target sequence (P97697 whole entry, looked up): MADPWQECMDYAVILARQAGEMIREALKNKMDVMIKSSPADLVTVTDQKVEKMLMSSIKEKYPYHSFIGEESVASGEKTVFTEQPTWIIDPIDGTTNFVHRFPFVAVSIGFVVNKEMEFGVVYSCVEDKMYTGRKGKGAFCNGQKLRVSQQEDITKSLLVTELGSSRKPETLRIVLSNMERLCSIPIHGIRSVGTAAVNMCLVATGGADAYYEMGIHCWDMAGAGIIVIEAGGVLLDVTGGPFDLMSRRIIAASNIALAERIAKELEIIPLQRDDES
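CHO-M1 cells (CHO stably expressing M1 receptor), compound up to 46 uM final, stimulated with carbachol (50 uM as added) in buffer with 50mM LiCl, pH 7.4, 30 min at 37C. Cytosolic IP1 read by TR-FRET; AC50 from Hill fits.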
Hits are given with their value; n = inactive; u = inconclusive; x = no result shown; [ ] = remark or other dose. Compounds with a hit are over-represented: about 11% of the library has one in this group of screens. Unless noted, calls follow the shape of the dose curve; as a rule, active = well fitted inhibition curve with a large enough effect (not every such curve was filed as active); inconclusive = small, poorly fitted or top-dose-only effect, or another doubt; inactive = no such curve, though single readings can be large or run the other way.

SMILES | HPGD block | IMPase Li cell | ALDH1A1 inh | PNC assembly inh | IMPase inh
O=C(Cn1nnc(-c2ccccc2)n1)N/N=C/c1ccco1 | x | n | n | x | x
O=[N+]([O-])C(=C1SCCS1)C(=C(Cl)Cl)N1CCCCC1 | x | n | u | x | x
Cc1cc2occ(CC(=O)Nc3nnc(C4CC4)s3)c2cc1C | n | u | n | n | n
N#Cc1c(/N=C/c2cccs2)sc2c1CCCCC2 | u | n | u | u | n
COc1ccc(NC(=O)c2cc(S(=O)(=O)NCC3COc4ccccc4O3)ccc2F)cc1 (stereo not given) | n | n | u | n | n
CCCCOc1ccc(-c2c(C#N)c(N)nc(SCC(N)=O)c2C#N)cc1 | 28µM | n | u | n | n
O=C(CSc1nnc(-c2c[nH]c3ccccc23)o1)N1c2ccccc2CCc2ccccc21 | n | n | 3.5µM | n | n
CC1C(=O)OC2CC34C5CC(C(C)(C)C)C36C(OC(=O)C6O)OC4(C(=O)O5)C21O (stereo not given) | n | n | n | x | n
CCOC(=O)N1CCN(C(=S)Nc2cc(S(=O)(=O)N3CCOCC3)ccc2Cl)CC1 | x | n | n | x | x
Cc1cccc(-c2nc3c(cnn3-c3ccccc3)c(=O)n2-c2ccc(Cl)cc2)c1 | x | x | x | x | n
C=CCNc1nc(Cl)ncc1F | n | n | n | -119.3 | n
CC1CCCCC1NC(=O)CSc1nncn1N (stereo not given) | x | n | n | x | x
c1ccc(Cn2ccnc2SCc2nnc(-c3ccccc3)o2)cc1 | 25µM | n | n | n | n
Nc1ccccc1C(=O)N1CCCC1 | x | n | u | x | x
O=C(NCCNc1ccc([N+](=O)[O-])cc1C(F)(F)F)c1cccc(F)c1 | n | n | u | u | n
COc1ccccc1NS(=O)(=O)c1cc(NC(=O)c2cc[n+]([O-])cc2)ccc1N1CCCC1 | x | n | 7.94µM | x | x
O=C(NNc1ccc([N+](=O)[O-])cc1)c1ccccc1Cl | x | n | n | x | x
Cc1cc(C)nc(SCC(=O)NC2=NC(=O)C(C)S2)n1 (stereo not given) | u | n | 22µM | u | n
CC(=O)Nc1ccc(S(=O)(=O)NCCNc2ccccc2[N+](=O)[O-])cc1 | x | n | 4.5µM | x | x
CO[C@H]1[C@@H](OC(N)=O)[C@H](O)[C@@H](Oc2ccc3c(O)c(NC(=O)c4ccc(O)c(CC=C(C)C)c4)c(=O)oc3c2C)OC1(C)C | n | n | n | x | n
O=C1N=C(N2CCOCC2)S/C1=C/c1ccc(-c2ccccc2Cl)o1 | n | n | n | n | n
CCN(CC)C(=O)c1sc(NC(=O)c2cccnc2)c(C(=O)OC)c1C | 20µM | n | u | n | x
CCN(CC)C(=O)C1CCCN(c2ccc([N+](=O)[O-])cc2)C1 (stereo not given) | x | n | 20µM | x | x
O=C(CSc1c(Cl)cccc1Cl)NC1CCCc2ccccc21 (stereo not given) | n | n | n | n | n
O=c1c2ccccc2nnn1COc1cccc(Cl)c1 | x | n | n | x | x
SMILES | HPGD block | IMPase Li cell | ALDH1A1 inh | PNC assembly inh | IMPase inh
CCC(=O)n1nc(-c2ccco2)nc1SCc1ccccc1 | 13µM | n | u | u | n
Cc1ccc(CN(c2ccc(C(=O)N3CCCC3)cc2)S(C)(=O)=O)cc1 | n | n | n | -82.9 | n
O=C(Cc1ccccc1)Nc1cccc(N2CCCC2)c1 | u | n | 14µM | u | n
C=C(N(C)C)[C@]1(C)C[C@H]1[C@H](NC(=O)CNC(=O)OCc1ccccc1)c1ccccc1 | n | n | n | x | x
CCCCNC(=O)Nc1nc2ccc(CC)cc2s1 | x | n | n | x | x
O=C(CN1N=C(c2ccc(Cl)cc2)CCC1=O)NCCN1CCc2ccccc2C1 | n | n | n | n | n
COc1ccc(NS(=O)(=O)c2cc(NC(=O)CC3CCCC3)ccc2N2CCOCC2)cc1 | x | n | 3.16µM | x | x
O=C(CN1CCOCC1)Nc1ccccc1-c1ccccc1 | n | n | 14µM | n | n
COc1ccc(S(=O)(=O)Nc2ccc(S(=O)(=O)N3CCCC3)cc2)cc1 | n | n | 0.089µM | n | n
Cc1n[nH]c(C)c1SCC(=O)Nc1ccc(F)cc1 | n | n | n | -100 | n
COc1ccc(-c2ccc(/C=N/N3C(=O)C4C5C=CC(C6CC56)C4C3=O)o2)c([N+](=O)[O-])c1 (stereo not given) | 25µM | n | 10µM | n | x
CCOc1ccc(/C(O)=C2/C(=O)C(=O)N(CCOCCO)C2c2ccc(F)cc2)cc1 (stereo not given) | n | 11µM | n | n | u
O=C(O[C@@H]1Cc2c(O)cc(O)cc2OC1c1ccc(O)c(O)c1)c1cc(O)c(O)c(O)c1 (stereo not given in full) | n | n | n | x | x
Clc1ccc(CCNC(c2nnc(-c3ccccc3)o2)c2ccccc2Cl)cc1 (stereo not given) | x | x | x | x | n
Cc1cc(C)c2ccc(=S)[nH]c2n1 | x | n | 3.5µM | x | x
Cc1ccc(CNC(=O)c2ccc(Br)o2)cc1 | 3.2µM | n | 16µM | n | n
COc1ccc(-c2cc(C(=O)N3CCN(Cc4ccccc4)CC3)no2)cc1OC | n | n | u | u | n
Cn1cc(CNC(=O)CC2C(=O)NCCN2CC(C)(C)C)cn1 (stereo not given) | x | n | u | x | x
COc1ccc2cc(C(c3nnnn3CCc3ccccc3)N3CCCC(C)C3)c(=O)[nH]c2c1 (stereo not given) | n | n | 32µM | n | n
C#CCn1c(=NC(=O)c2ccc(S(=O)(=O)N3CCc4ccccc4C3)cc2)sc2cc(S(N)(=O)=O)ccc21 | u | u | u | -134 | x
Cc1ccc2c(c1C)NC(C(=O)O)C1CC=CC21 (stereo not given) | 10µM | n | 12.6µM | u | n
C[C@H]1CCCC=CC2C[C@H](OC(=O)CN(C)C)C[C@@H]2[C@@H](O)/C=C\C(=O)O1 (stereo not given in full) | n | n | n[13.5 µM] | x | x
O=C(C(Cc1ccccc1)n1cccc1)N1CCN(Cc2ccccc2)CC1 (stereo not given) | n | n | u | n | n
CCN(CC)C(=O)C1CCCN(c2ccc([N+](=O)[O-])cc2/C=N/NC(=O)c2ccc([N+](=O)[O-])cc2)C1 (stereo not given) | n | n | u | n | n
COc1cc(/C=C2\SC(=O)N(CC(=O)Nc3cccc(C)c3)C2=O)cc([N+](=O)[O-])c1O | x | n | 22µM | x | x
SMILES | HPGD block | IMPase Li cell | ALDH1A1 inh | PNC assembly inh | IMPase inh
O=C(NCc1ccc(Cl)cc1)c1cccc(NC(=O)c2ccccc2)c1 | u | n | n | -100 | x
O=c1c2ccccc2nc(SCc2cc([N+](=O)[O-])cc3c2OCOC3)n1-c1ccccc1 | n | n | n | -92 | x
CCc1c(C(=O)Nc2ccc(OC)cc2)[nH]c(C)c1C(C)=O | n | n | n | n | n
Cc1ccc(CNC(=O)Cc2cccs2)cc1 | 16µM | n | n | n | n
Cc1cccc(N2CCN(C(=O)c3ccc(NC(=O)C4CCCO4)cc3)CC2C)c1 (stereo not given) | n | n | n | n | n
CC1=C(C#N)C(c2ccccc2)C2=C(N1)c1ccccc1C2=O (stereo not given) | 22µM | n | 13µM | n | x
CN(C)S(=O)(=O)Nc1ccc2c(c1)Cc1ccccc1-2 | 14.1µM | n | n | n | n
CCC1(c2ccccc2)NC(=S)N(c2ccc(C)cc2)N1 (stereo not given) | x | n | u | x | x
Brc1cc2c(cc1COc1ccc(-c3nn[nH]n3)cc1)OCO2 | 25µM | n | u | n | n
